# High-throughput results deposited in PubChem by National Center for Advancing Translational Sciences (NCATS).
# MCF10A rerep = A quantitative high throughput screen for small molecules that induce DNA re-replication in MCF 10a normal breast cells | MCF 10A DNA re-replication, Hoechst nuclear intensity, 48 h | Potency, µM (highest dose often 46.1 µM), inactives show at the highest dose activity, positive = re-replication, usual class: activators | 2.9% of 350,000 active; also: % of control where 0% means no effect; nearly all actives have a fitted effect of over 50% in size
# ELG1 repair inh = qHTS screen for small molecules that inhibit ELG1-dependent DNA repair in human embryonic kidney (HEK293T) cells expressing luciferase-tagged ELG1 | HEK293T ELG1-luciferase reporter, luminescence, 16 h; DNA damage induced by 5-fluorouridine | Potency, µM (highest dose often 46.1 µM), inactives show top-dose activity change, negative = inhibition, actives largely listed as inhibitors | 2.3% of 330,000 active; also: % is scaled to controls: 0 for no effect and ±100 for the full control effect; nearly all actives have a fitted effect of over 55% in size
#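 5-Fluorouridine DNA damage + compound/DMSO, 2,000 cells/well, 16 h, 37 °C/5% CO2. ONE-Glo, 30 min RT, luminescence. Readout = decrease in reporter signal.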
# SW480 rerep = A quantitative high throughput screen for small molecules that induce DNA re-replication in SW480 colon adenocarcinoma cells; Potency, µM (titrated, usually from 46.1 µM), without a hit: top-dose re-replication activation, most hits filed as activators; AID 624297, 2012; SW480 DNA re-replication, Hoechst DNA content imaging, 48 h; 1.8% of 340,000 active; also: % of control where 0% means no effect; nearly all actives have a fitted effect of over 55% in size
#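 Cells (250 per well) received 23 nL compound or DMSO by pin tool and were kept 48 hr at 37 C, 5% CO2. Nuclei were then stained with Hoechst for 40 min and scanned for DNA content.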
# A-T KAP1 phos = qHTS Assay for Identifying a Potential Treatment of Ataxia-Telangiectasia. F2112 A-T fibroblasts, KAP-1 phosphorylation AlphaLISA; neocarzinostatin DNA damage 30 min before lysis. Potency, µM (doses to about 57.5 µM), without a hit: at the top dose activation, hits mostly activators. 0.19% of 320,000 active. AID 485349, 2010; also: % of control where 0% means no effect; nearly all actives have a fitted effect of over 45% in size
#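 ATM-like activity read as KAP-1 phosphorylation via AlphaLISA donor/acceptor antibody pairs after lysis and 6 hr at 25C. Cells were ATM-null patient fibroblasts (F2112, hTERT), dosed 60 min, then exposed to the DSB inducer NCS for 30 min.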
# p53 reactivation = qHTS assay for re-activators of p53 using a Luc reporter; H1299 p53-A138V BP100-luciferase reporter, luminescence, 24 h; Potency, µM (titrated, usually from 92.2 µM), for inactives: at the highest dose activity change, positive = activation, actives largely listed as activators; 0.063% of 320,000 active; also: % of control where 0% means no effect; nearly all actives have a fitted effect of over 45% in size
#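 H1299 (p53-null), stable ts p53-A138V + BP100-Luc; 1000 cells/well, Opti-MEM/10% FBS; cpd 4 pt, 1:5; 24 h, 37 deg C, 5% CO2; detection reagent 10 min RT; luminescence.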
# ELG1 genotox = qHTS screen for small molecules that induce genotoxicity in human embryonic kidney (HEK293T) cells expressing luciferase-tagged ELG1. HEK293T ELG1-luciferase reporter, luminescence, 16 h. Potency, µM (titrated, usually from 46 µM), for the others: at the highest dose activity change, positive = activation, hits mostly activators. 1.3% of 330,000 active. AID 504466, 2011; also: % of control where 0% means no effect; nearly all actives have a fitted effect of over 60% in size
#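 16 hr compound incubation (37 °C, 5% CO2) of HEK293T cells carrying luciferase-tagged ELG1; luciferase then measured by ONE-Glo luminescence after 30 min at RT.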
# Starred values were filed as active, the others as inactive; ? = inconclusive; nt = not tested or not shown; [ ] = dose if it differs, or a comment. Most compounds without a hit are left out; they make up all but 7.1% or so of the library. Calls follow the shape of the dose curve; as a rule, active = well fitted curve in the direction sought with a large enough effect; inconclusive = small, poorly fitted or top-dose-only effect, or another doubt; inactive = no such curve, though single readings can be large; an effect the other way counts as inactive or inconclusive. Potency is read from the fitted curve at half-maximal effect.
SMILES,MCF10A rerep,ELG1 repair inh,SW480 rerep,A-T KAP1 phos,p53 reactivation,ELG1 genotox
O=C(O)c1cc(N/N=C/c2ccc(OCc3ccccc3)cc2)ccc1Cl,?,?,-1%,6%,2%,?
S=C1NC=NC2N=CNC12 (stereo unspecified),17%,nt,?,nt,nt,nt
CCNc1nc(NCC)n2c(SC(C(=O)Nc3cc(C)ccc3OC)c3ccccc3)nnc2n1 (stereo unspecified),17%,23µM*,2%,-2%,-14%,-4%
Cc1ccc(C)c(N2CCN(c3ncccc3[N+](=O)[O-])CC2)c1,?,-15%,23%,-3%,1%,-13%
Cc1ccc(Nc2c(-c3ccc(N4CCOCC4)cc3)nc3ncccn23)cc1C,?,?,23µM*,7%,4%,0%
O=C(c1ccc(Cl)c(S(=O)(=O)N2CCCC2)c1)N1CCCC(C(F)(F)F)C1 (stereo unspecified),2%,4%,3%,-6%,0%,-2%
CCCN1CC=C2C(C#N)=C(N)C(C#N)(C#N)C(c3cccc(OC)c3OC)C2C1 (stereo unspecified),13%,-20%,-3%,17%,-9%,-2%
CN(C)CC(C(=O)c1ccccc1)c1ccccc1 (stereo unspecified),2.6µM*,16µM*,25%,32µM*,-41%,-40%
CC(OC(=O)COc1cccc2c1OC(C)(C)C2)C(=O)Nc1ccc(S(N)(=O)=O)cc1 (stereo unspecified),-8%,14%,-3%,-6%,10%,4%
COc1cc(C2c3cc4c(cc3C(OC3OC5COC(c6cccs6)OC5C(O)C3O)C3COC(=O)C23)OCO4)cc(OC)c1O (stereo unspecified),?,?,?,35µM*,14%,-11%
Fc1ccc(-c2csc3ncnc(N4CCN(Cc5ccccc5)CC4)c23)cc1,-3%,-5%,-1%,5%,14%,1%
CCCCn1c(SCC(=O)c2ccc3c(c2)NC(=O)CO3)nc2cc(S(N)(=O)=O)ccc21,-1%,16µM*,-9%,-4%,-6%,0%
CCOc1cccc(C(=O)NC(=S)Nc2cccc(NC(=O)c3ccccc3Cl)c2)c1,-5%,8.2µM*,-14%,5%,-3%,-4%
CC(C)Oc1ccc2c(=O)c(-c3ccccc3)coc2c1,-1%,?,-7%,14%,32%,9.2µM*
C=CCC1(CC=C)CCCN1C(=O)C1CCC(=O)N(CCc2ccc(OC)cc2)C1 (stereo unspecified),1%,?,-4%,-4%,?,?
O=C(/C=C/c1ccc2c(c1)OCO2)Nc1nc(-c2ccccc2)cs1,?,18µM*,-2%,-2%,8%,-6%
CN(C(=O)C1CCOC1)c1nnc(-c2ccccn2)s1 (stereo unspecified),-7%,?,?,-4%,?,21µM*
Oc1ccc(C2=NNC(=NCc3ccc4c(c3)OCO4)SC2)c(O)c1,12µM*,?,15µM*,-9%,?,?
COc1cc(C(CC(=O)Nc2ccc(Cl)cn2)N2Cc3ccccc3C2=O)cc(OC)c1OC (stereo unspecified),-2%,-19%,7%,3%,-6%,1%
Cc1ccc(C(=O)Cn2cnc3ccccc3c2=O)cc1C,1%,nt,-2%[9.22 µM],nt,nt,nt
Cc1cc(OCC(=O)Nc2cnn(CCCC(=O)O)c2)ccc1[N+](=O)[O-],?,30%,?,-4%,-1%,0%
O=C(Nc1cccc(Cl)c1)C1=Cc2cc(Cl)ccc2OC1,13µM*,-14%,8%,2%,7%,-6%
COC(=O)c1c(NC(=O)c2ccccc2)sc2c1CC(C)(C)NC2(C)C,1%,6%,0%,0%,-3%,2%
COc1ccc(CCNC(=O)COC(=O)/C=C/c2ccc3c(c2)OCO3)cc1OC,10%,?,-1%,7%,9%,3%
CC1=NN(c2ccccc2)C(=O)C1N=Nc1ccc(C)cc1 (stereo unspecified),nt,7%,nt,3%,4%,1%
SMILES,MCF10A rerep,ELG1 repair inh,SW480 rerep,A-T KAP1 phos,p53 reactivation,ELG1 genotox
Cc1cc(/C=C2\SC(=Nc3ccc(F)cc3)NC2=O)c(C)n1-c1ccc(S(N)(=O)=O)cc1,1.6µM*,?,8.2µM*,-6%,-22%,-9%
Cc1ccc(S(=O)(=O)Nc2cc(=O)[nH]c(SCc3ccc(Cl)cc3)n2)cc1,18µM*,?,-71%,6%,-14%,15%
COC(=O)c1cn(NC(=O)c2cc([N+](=O)[O-])ccc2F)c(=O)c2ccccc12,4.6µM*,?,?,-4%,-6%,-9%
OCCC1CN(Cc2nc(-c3ccccc3)cs2)CCN1CCc1ccccc1 (stereo unspecified),2.9µM*,?,-6%,4%,3%,-6%
CCOC(=O)N1CCN(C(=O)c2cc(-c3ccc(OCC)cc3)nc3ccccc23)CC1,3.7µM*,?,4.6µM*,0%,?,0%
CN1CCN(Cc2ccc(OCc3ccccc3)cc2)CC1,18%,?,3%,-2%,?,?
COc1cc(-c2ccc3c(=O)c4ccccc4n(C)c3c2)cc(OC)c1OC,?,?,13µM*,6%,?,7%
O=C1C=C(Nc2ccc(O)cc2)C(=O)c2ccccc21,?,?,?,-3%,?,?
c1ccc2c(c1)nc(N1CCOCC1)c1c3ccccc3[nH]c21,3.7µM*,?,?,nt,16%,-7%
CCCN(CC(=O)Nc1ccc(Cl)cc1Cl)C(=O)/C=C/c1ccco1,9.2µM*,4%,-4%,1%,?,?
CCOC(=O)CCc1ccc(NC(=O)/C=C/c2ccc([N+](=O)[O-])o2)cc1,9.2µM*,nt,7.3µM*,nt,nt,nt
N#Cc1sc2nc(-c3ccccc3)cc(C(F)(F)F)c2c1N,4%,22%,2.9µM*,4%,4%,6%
